In the supplement of paper PMC6555819:

Experiments:
Test in all cases: PBM binding z-score (relative to random genomic background probes); higher = stronger binding; sequences stand for … in GC…GCGATTGACAGCGTAGAATGAAGG
[1] = test system: FXR:RXRa (NR concentration 270 nM, RXRa partner concentration 90 nM)
Outline: (§1)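 Antibodies against each partner of ligand-free nuclear receptor dimers (one per run) detected binding on custom Agilent 4×180K protein-binding microarrays after 1 h incubation. The double-stranded probes had 34-nt variable regions carrying direct-repeat seeds, single-nucleotide variants, half-site ablations and random human genomic background sequences. Binding z-scores, from regression-normalized fluorescence, use the random background probes as reference.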

[2] = test system: LXRa:RXRa (NR concentration 270 nM, RXRa partner concentration 90 nM)
Outline: as §1

[3] = test system: LXRa homodimer (NR concentration 270 nM)
Outline: as §1

[4] = test system: LXRb:RXRa (NR concentration 270 nM, RXRa partner concentration 90 nM)
Outline: as §1

[5] = test system: LXRb homodimer (NR concentration 270 nM)
Outline: as §1

[6] = test system: PPARa:RXRa (NR concentration 270 nM, RXRa partner concentration 90 nM)
Outline: as §1

[7] = test system: PPARg:RXRa (NR concentration 180 nM, RXRa partner concentration 90 nM)
Outline: as §1

[8] = test system: PPARg:RXRa 270nM:90nM, anti-RXR (NR concentration 270 nM, RXRa partner concentration 90 nM)
Outline: as §1

[9] = test system: PPARg:RXRa 30nM:10nM, anti-RXR (NR concentration 30 nM, RXRa partner concentration 10 nM)
Outline: as §1

[10] = test system: PPARg:RXRa 90nM:30nM, anti-RXR (NR concentration 90 nM, RXRa partner concentration 30 nM)
Outline: as §1

[11] = test system: PPARg:RXRa DBDmut IVT, anti-RXR (DBD mutation: RXRa K156A/R161A, NR concentration 270 nM, RXRa partner concentration 90 nM)
Outline: as §1

[12] = test system: PPARg:RXRa IVT, anti-PPARg (NR concentration 270 nM, RXRa partner concentration 90 nM)
Outline: as §1

[13] = test system: PPARg DBDmut:RXRa IVT, anti-PPARg (DBD mutation: PPARg1 K132A/R137A, NR concentration 270 nM, RXRa partner concentration 90 nM)
Outline: as §1

[14] = test system: PPARg DBDmut IVT, anti-PPARg (DBD mutation: PPARg1 K132A/R137A, NR concentration 270 nM)
Outline: as §1

[15] = test system: PPARg homodimer (NR concentration 180 nM)
Outline: as §1

[16] = test system: PXR:RXRa (NR concentration 270 nM, RXRa partner concentration 90 nM)
Outline: as §1

[17] = test system: PXR homodimer (NR concentration 270 nM)
Outline: as §1

[18] = test system: RARa:RXR (NR concentration 270 nM, RXRa partner concentration 90 nM)
Outline: as §1

[19] = test system: RARa homodimer (NR concentration 270 nM)
Outline: as §1

[20] = test system: RARb:RXRa (NR concentration 270 nM, RXRa partner concentration 90 nM)
Outline: as §1

Sequence	PBM binding z-score [1]	PBM binding z-score [2]	PBM binding z-score [3]	PBM binding z-score [4]	PBM binding z-score [5]	PBM binding z-score [6]	PBM binding z-score [7]	PBM binding z-score [8]	PBM binding z-score [9]	PBM binding z-score [10]	PBM binding z-score [11]	PBM binding z-score [12]	PBM binding z-score [13]	PBM binding z-score [14]	PBM binding z-score [15]	PBM binding z-score [16]	PBM binding z-score [17]	PBM binding z-score [18]	PBM binding z-score [19]	PBM binding z-score [20]
TCTGCTAGGTCAGTTGGTCAGCAAACGAGCTGCC	0.988	0.432	-0.424	0.394	0.405	1.36	0.418	1.65	1.19	1.41	2.75	2.88	0.288	0.656	0.233	0.285	-0.998	0.565	-1.22	3.25
TCTGCTAGGTCAACGATGGTCAGCTATTCTGCTA	3.16	2.62	-0.457	1.39	-0.158	3.15	2.42	2.96	2	2.29	4.2	4.42	0.0784	0.733	0.972	1.41	-1.08	2.24	-0.753	4.11
GCAGACAGGTGAAACGCAGGTATCTCAGGGTGGC	-0.22	-0.184	-0.68	-0.253	-1.19	0.544	0.481	0.0316	-0.675	-0.473	0.78	0.498	-0.724	-0.85	-0.577	-0.328	-0.634	0.112	-0.595	0.463
GCTTACGGGTCAAAGGATATAGCATGAATAGAAT	5.93	3.75	-0.261	3.44	0.261	5.37	5.87	5.9	3.29	5.26	4.24	4.01	1.25	1.03	1.09	3.09	-0.166	3.94	0.713	3.54
CCGAGCAGGCCAGGGTCACTCAAGCATTTCGCTT	2.23	1.75	-0.467	2.16	-1.08	2.97	0.393	1.19	-0.201	0.482	-0.216	0.461	-1.99	-1.55	1.51	2.78	-0.479	3.47	-0.256	2.65
GCTGCTTGGTCAGGTTGGTCAGCTAACGGGTACG	-0.11	-0.383	-0.554	-0.457	-0.187	-0.407	-0.682	-0.648	-0.905	-1.09	-0.165	0.0885	-0.778	-0.893	-0.123	-0.298	-0.597	-0.108	-0.538	0.63
GGATCGAGGGCATTCGAGTTGATAGCATGGCGAT	0.788	1.56	-0.155	-0.0829	-0.428	1.47	0.73	0.681	-0.121	0.313	2.58	2.38	-0.372	-0.843	0.175	3.64	1.17	1.16	-0.556	1.83
GCTAGTTGGTCAGTCAAAGGTCACACACCGGTCG	3.52	4.41	4.17	3.94	0.493	4.62	5.33	5.92	4.22	5.9	1.51	3.42	-0.105	0.277	3.62	5.2	1.01	6.33	1.11	4.36
CGTCATAGTTCAACTAAGGTAACGTAAAGCACGC	3.55	3.63	1.02	2.13	0.806	3.13	1.66	2.25	0.562	1.56	0.114	1.07	0.48	1.14	1.81	3.86	1.23	2.73	1.04	3.59
TCTTGTAGATAAAAGGTTAAGAAAGCCGAAGCCT	1.26	1.93	-0.0435	1.85	0.124	3.26	3.62	5.64	4.77	5.98	2.1	1.64	0.235	0.63	1.07	1.4	0.0184	1.84	0.655	1.91
TCATATAGGTAAAGGTGAAATTCGAACGATATGA	0.843	1.08	-0.192	1.14	0.15	3.13	4.11	4.26	4.22	4.3	3.77	3.94	1.35	1.08	0.745	0.895	0.378	1.54	0.597	1.77
TCTTGTAGAACAACAGGAGGTTAAGAAAGATCGA	0.0476	1.07	-0.0587	0.901	-0.216	1.28	0.33	1.56	2.79	2.15	2.21	0.963	0.603	0.55	0.00875	0.716	0.0491	0.961	0.174	0.469
ACTAGCAGGCCAACTTTGGGTCACTCAAACAAAG	0.261	0.66	0.362	0.931	-0.445	1.53	0.543	0.901	-0.236	0.471	1.25	1.4	0.153	-0.0474	0.721	0.676	-0.281	1.52	-0.417	1.74
GGAACGAGGGTAAGTTGATAGCAGAGTTTGATGG	-0.0165	-0.0993	-0.232	-0.276	-0.358	0.189	0.422	0.00426	-0.0948	-0.0902	1.59	0.763	0.619	0.0122	0.193	0.0431	0.405	-0.00911	0.262	0.727
